Holding throughout (experiment): NCI-60 one-dose screen, 48 h (100 = growth as untreated, 0 = no growth, -100 = all killed)
In one test the test system is HCT-15 colon. The conditions noted are these: 10 µM unless noted.
The next test relates to HT29 colon. The conditions noted are these: 10 µM unless noted.
For the next test, the system named is SNB-75 CNS. The conditions noted are these: 10 µM unless noted.
The subject of a further test is SNB-19 CNS. The conditions noted are these: 10 µM unless noted.
The subject of another test is U251 CNS. The conditions noted are these: 10 µM unless noted.
The next test concerns PC-3 prostate. The conditions noted are these: 10 µM unless noted.
Another test concerns SK-MEL-5 melanoma. The conditions noted are these: 10 µM unless noted.
A further test concerns UACC-62 melanoma. The conditions noted are these: 10 µM unless noted.
The subject of the next test is LOX IMVI melanoma. The conditions noted are these: 10 µM unless noted.
The subject of a further test is SK-MEL-28 melanoma. The conditions noted are these: 10 µM unless noted.
The subject of the next test is SK-MEL-2 melanoma. The conditions noted are these: 10 µM unless noted.
Another test has as its system EKVX NSCLC. The conditions noted are these: 10 µM.
The subject of the next test is SN12C renal. The conditions noted are these: 10 µM unless noted.
A further test relates to TK-10 renal. The conditions noted are these: 10 µM unless noted.
The subject of another test is ACHN renal. The conditions noted are these: 10 µM unless noted.
Another test relates to CAKI-1 renal. The conditions noted are these: 10 µM unless noted.
A further test relates to CCRF-CEM leukemia. The conditions noted are these: 10 µM.
The subject of the next test is MOLT-4 leukemia. The conditions noted are these: 10 µM unless noted.
In a further test the test system is A498 renal. The conditions noted are these: 10 µM unless noted.
The test system of another test is UO-31 renal. The conditions noted are these: 10 µM unless noted.

This passage reports growth results from PubChem BioAssay (NCI).

Where “and” joins values, the source holds several entries; their conditions need not be identical. Equal entries are not always repeated. Compounds without any hit were thinned out: in the full panel of roughly 83,000, 20% have a hit.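 Single-concentration screen, 48 h exposure, 96-well plates. Endpoint: percent growth. Below 10 = active.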 A number with no mark means an inactive call. Calls of active or inactive are those of the source.

For the compound `Oc1ccc(Cc2ccccc2Cl)c(O)c1`, the growth is 97.2% in the test with HCT-15 colon; 106% in the test on HT29 colon; 80.5% in the test on SNB-75 CNS; 100% in the test with SNB-19 CNS; 96.2% with U251 CNS; 82.5% in the test on PC-3 prostate. The growth in the test on SK-MEL-5 melanoma was 97.7%; in the test on UACC-62 melanoma it was 85.7%; in the test with LOX IMVI melanoma, 86.3%; in the test on SK-MEL-28 melanoma, 110%; with SK-MEL-2 melanoma, 97.8%; in the test with EKVX NSCLC it was 96.3%. Moreover, the growth with SN12C renal was 91.2%; with TK-10 renal, 103%; in the test with ACHN renal, 92%; in the test with CAKI-1 renal it was 91%; in the test with CCRF-CEM leukemia, 94.1%; in the test on MOLT-4 leukemia, 88.7%.

As for `Nc1cc(N)c(N)cc1N`, the growth is 54.2% with HCT-15 colon; 82.4% with HT29 colon; 56.6% in the test on SNB-75 CNS; 84.5% with SNB-19 CNS; 15.6% with U251 CNS; 92.7% in the test with PC-3 prostate. The growth in the test with SK-MEL-5 melanoma is -92.7% (active); with UACC-62 melanoma it was -40.3% (active); in the test on SK-MEL-28 melanoma, 78.7%; in the test on SK-MEL-2 melanoma it was -62.5% (active); in the test on EKVX NSCLC it was 57.5%; in the test on SN12C renal, -69.7% (active). The growth was 101% with TK-10 renal; 8.63% (active) in the test with ACHN renal; 82.5% in the test on CAKI-1 renal; 99.8% in the test with A498 renal; 89.6% in the test on CCRF-CEM leukemia; 83.2% in the test with MOLT-4 leukemia.

On to `O=C1CSC2=NCCN12`, for which the growth in the test on HCT-15 colon is 107% and 97.2%; with HT29 colon, 96.4% and 91.5%; with SNB-75 CNS, 87.5% and 83.3%; with SNB-19 CNS, 101% and 112%; in the test with U251 CNS, 88.7% and 91.1%; with PC-3 prostate it was 102% and 121%. Besides, the growth in the test on SK-MEL-5 melanoma is 88.9% and 86.1%; in the test with UACC-62 melanoma, 87.1%; with LOX IMVI melanoma, 94% and 90.1%; in the test with SK-MEL-28 melanoma, 78.5% and 85.8%; in the test on SK-MEL-2 melanoma, 89%; with SN12C renal it was 106% and 93.2%. Further, the growth was 84.6% and 90.1% with UO-31 renal; 101% and 106% in the test with TK-10 renal; 98.1% and 103% in the test with ACHN renal; 95.6% with CAKI-1 renal; 92.8% and 99.7% in the test on A498 renal; 102% and 88.1% with CCRF-CEM leukemia. Also, the growth with MOLT-4 leukemia was 106% and 67.1%.

Turning to `CN(C)CC1CCCCCC(CN(C)C)C1=O` (configuration not stated), the growth in the test on HCT-15 colon is 7.44% (active); in the test with HT29 colon, 31.8%; with SNB-75 CNS, 98.4%; with SNB-19 CNS it was 108%; in the test on U251 CNS, 89%; in the test on PC-3 prostate, 86.7%. Besides, the growth with SK-MEL-5 melanoma is 104%; with UACC-62 melanoma, 91.9%; in the test on LOX IMVI melanoma it was 81.3%; with SK-MEL-28 melanoma it was 94.8%; in the test with SK-MEL-2 melanoma, 106%; in the test on EKVX NSCLC, 111%. Further, the growth in the test with SN12C renal was 94.9%; with UO-31 renal it was 10.5%; with TK-10 renal, -22.3% (active); in the test with CAKI-1 renal, -48.5% (active); in the test with CCRF-CEM leukemia it was -23.7% (active); with MOLT-4 leukemia, 20.7%.

For `Cc1cc(-c2cc(C)c(O)c(C)c2)cc(C)c1O`, the growth was 70.8% in the test with HCT-15 colon; 96.1% with HT29 colon; 65% with SNB-75 CNS; 83.8% with SNB-19 CNS; 88.6% in the test with U251 CNS; 80.9% with PC-3 prostate. The growth in the test on SK-MEL-5 melanoma is 73.9%; with UACC-62 melanoma, 62.8%; in the test on SK-MEL-28 melanoma, 88%; with SK-MEL-2 melanoma, 73.5%; in the test on EKVX NSCLC, 68.2%; in the test on SN12C renal it was 90.5%. For the same compound, the growth is 90.5% in the test on TK-10 renal; 92.1% with ACHN renal; 59.4% in the test on CAKI-1 renal; 82.6% with CCRF-CEM leukemia; 74.9% with MOLT-4 leukemia.

On to `CCCCCCCCCCNC(=O)CI`, for which the growth in the test with HCT-15 colon was 14%; with HT29 colon, -54.9% (active); in the test with SNB-75 CNS it was -30.7% (active); in the test with SNB-19 CNS, 89.2%; in the test with U251 CNS it was 14.3%; in the test with PC-3 prostate, -39.8% (active). The growth in the test on SK-MEL-5 melanoma is 3.04% (active); in the test on UACC-62 melanoma, 59.4%; in the test on LOX IMVI melanoma it was -73.2% (active); with SK-MEL-28 melanoma, 58.4%; with SK-MEL-2 melanoma, -50.1% (active); with SN12C renal it was 33.9%. Further, the growth in the test with UO-31 renal is -90.1% (active); in the test on TK-10 renal, 15.5%; with CAKI-1 renal, -93.5% (active); in the test with CCRF-CEM leukemia, -47.1% (active); with MOLT-4 leukemia, -28.9% (active).
